Data as given in PubChem BioAssay (EPA / NIEHS).
Where “and” joins values, the source holds several entries; their conditions need not be identical. Identical values can stand only once. Results filed as inconclusive are left out. More than one record can exist for a structure, and the calls need not agree. Calls of active or inactive are those of the source. Rule for the calls, unless noted: active = hit-call score of the fitted dose curve at least 0.9, where 1 is the maximum; inactive = score below 0.9.

Experiments:
[1] = CCTE_Shafer_MEA_acute_spike_number: CCTE's Neural Acute Assay for Total Number of Spikes, Shafer Lab (AID 2284008);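 for AC50: curve fitted for decrease in spike count so AC50 reflects inhibitors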
Outline: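 Cortical neurons from rat, matured to DIV 13 or 15 on microelectrode arrays, are recorded at 37 C before and during 40-min exposure to 0.03-40 uM compound. Wells need >/= 10 active electrodes.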

[2] = CCTE_Shafer_MEA_acute_firing_rate_mean: CCTE's Neural Acute Assay for Mean Firing Rate, Shafer Lab (AID 2284009);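 note: analyzed for loss of signal so actives lower firing rate relative to DMSO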
Outline: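 Primary rat cortical neurons on 16-electrode MEA wells were exposed on DIV 13 or 15 to compound (0.03-40 uM). Spike counts per recording time, averaged over electrodes, were compared between 40-min baseline and 40-min post-exposure recordings as percent change.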

[3] = CCTE_Shafer_MEA_acute_burst_duration_mean: CCTE's Neural Acute Assay for Mean Burst Duration, Shafer Lab (AID 2284014);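 note: hits are decreases in mean burst duration relative to DMSO controls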
Outline: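 Mean burst duration was compared between a 40 min baseline and a 40 min recording in the presence of compound (0.03-40 uM, 37 C), giving percent change per well. Cultures were rat cortical neurons at DIV 13 or 15; wells needed ≥10 active electrodes.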

[4] = CCTE_Shafer_MEA_acute_per_burst_spike_number_mean: CCTE's Neural Acute Assay for Average Number of Spikes Per Burst, Shafer Lab (AID 2284015);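 note: hits are decreases in mean spikes per burst versus baseline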
Outline: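 Percent change in mean spikes per single-electrode burst is compared between a 40 min baseline and a 40 min recording with compound (0.03-40 uM). Cultures were rat cortical neurons on MEA plates at DIV 13 or 15, recorded at 37 C, with DMSO as the negative control.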

[5] = CCTE_Shafer_MEA_acute_burst_percentage_mean: CCTE's Neural Acute Assay for Percentage of Spikes in a Burst, Shafer Lab (AID 2284017);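 for AC50: curve fitted for loss of signal so potency reflects decreased burst percentage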
Outline: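 Well-level mean burst percentage from a 40-min recording after compound (0.03-40 uM) expressed as percent change from a 40-min baseline at 37C. Cultures: primary rat cortical neurons on MEA, dosed on DIV 13 or 15; fitted downward relative to DMSO.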

[6] = CCTE_Shafer_MEA_acute_burst_percentage_std: CCTE's Neural Acute Assay for Standard Deviation of Burst Percentage, Shafer Lab (AID 2284018);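 note: fitted in the negative direction so actives lower burst percentage SD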
Outline: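 Value is percent change from baseline in the across-electrode SD of spikes-in-bursts percentage, wells with >/= 10 active electrodes. Acute 40-min exposure to 0.03-40 uM on DIV 13 or 15 rat cortical cultures, recorded at 37 C after 40-min baseline.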

[7] = CCTE_Shafer_MEA_acute_per_network_burst_spike_number_mean: CCTE's Neural Acute Assay for Average Number of Spikes in a Network Burst, Shafer Lab (AID 2284019);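 for AC50: curve fitted for loss of signal so actives reduce spikes per network burst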
Outline: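 Percent change from baseline in mean spikes per network burst, spikes detected at 8x rms noise. Each compound at 0.03-40 uM in at least three wells of rat cortical cultures, recorded 40 min before and 40 min during exposure.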

[8] = CCTE_Shafer_MEA_acute_per_network_burst_spike_number_std: CCTE's Neural Acute Assay for Standard Deviation of Number of Spikes in a Network Burst, Shafer Lab (AID 2284020);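 note: fitted for decrease in spike-number SD versus DMSO so actives lower it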
Outline: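 Endpoint: percent change from 40 min baseline in standard deviation of spikes per network burst, after 40 min compound exposure (0.03-40 uM, 37 C). Cortical rat neurons on MEA at DIV 13 or 15; spikes detected at 8x rms noise, 300-5000 Hz band-pass.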

[9] = CCTE_Shafer_MEA_acute_per_network_burst_electrodes_number_mean: CCTE's Neural Acute Assay for Mean Number of Electrodes in a Network Burst, Shafer Lab (AID 2284021);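 note: curves fitted for decreases only so hits reduce electrodes per burst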
Outline: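 Cultures of rat cortex neurons were exposed on DIV 13 or 15 to compounds at 0.03-40 uM in at least three wells each. Activity over 40 min before and 40 min after exposure at 37 C gave the percent change in electrodes per network burst.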

[10] = CCTE_Shafer_MEA_acute_network_burst_percentage: CCTE's Neural Acute Assay for Percentage of Network Bursts, Shafer Lab (AID 2284022);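 note: curves fitted for loss so actives lower network burst percentage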
Outline: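 Cortical neurons from rat were grown over microelectrode arrays and used on day 13 or 15 in vitro. Wells with at least 10 active electrodes received test chemical at 0.03-40 uM. Activity during 40 min of exposure was compared with the preceding 40-min baseline.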

[11] = CCTE_Shafer_MEA_acute_synchrony_index: CCTE's Neural Acute Assay for Synchrony, Shafer Lab (AID 2284027);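 note: network synchrony index of spontaneous spiking in primary rat cortical neurons on MEAs; fitted for loss of signal so actives lower synchrony relative to DMSO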
Outline: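 The synchrony index is taken as percent change per well between a 40 min baseline and a 40 min recording with compound (0.03–40 uM), at 37C. Rat cortical cultures on multiwell MEAs at DIV 13 or 15, spike threshold 8× rms noise.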

[12] = target: bovine Estrogen Receptor (ER), ESR1 (gene 407238) (UniProt P49884); experiment: NVS_NR_bER: NovaScreen (NVS) Nuclear Receptor Binding Assay for bovine Estrogen Receptor (ER) (AID 2283345; active = hit-call score of the fitted dose curve at least 0.9, where 1 is the maximum;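 note: actives lower the bound radioligand count which means they displace the ER ligand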)
bovine Estrogen Receptor (ER), ESR1 (gene 407238), sequence (P49884 whole entry, looked up): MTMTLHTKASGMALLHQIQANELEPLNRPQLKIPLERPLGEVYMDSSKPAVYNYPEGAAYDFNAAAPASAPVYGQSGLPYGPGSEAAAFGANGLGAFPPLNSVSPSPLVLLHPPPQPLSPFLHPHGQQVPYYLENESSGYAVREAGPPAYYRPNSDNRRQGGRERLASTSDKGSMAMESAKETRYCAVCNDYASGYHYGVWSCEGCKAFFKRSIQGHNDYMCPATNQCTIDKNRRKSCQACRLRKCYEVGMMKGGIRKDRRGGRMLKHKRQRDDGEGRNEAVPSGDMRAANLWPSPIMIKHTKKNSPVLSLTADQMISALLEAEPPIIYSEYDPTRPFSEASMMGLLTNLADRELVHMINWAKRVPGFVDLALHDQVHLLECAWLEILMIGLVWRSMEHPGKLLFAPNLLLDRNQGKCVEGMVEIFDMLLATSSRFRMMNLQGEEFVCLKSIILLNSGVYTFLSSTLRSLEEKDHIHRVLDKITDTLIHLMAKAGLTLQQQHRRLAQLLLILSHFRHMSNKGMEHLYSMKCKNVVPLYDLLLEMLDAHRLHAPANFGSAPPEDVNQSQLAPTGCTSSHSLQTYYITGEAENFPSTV
Outline: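 Displacement of a radioligand from estrogen receptor in bovine uterine membrane preparations; scintillation signal taken at 18 hours, DMSO as baseline. Single-concentration duplicates (25 uM) preceded concentration-response follow-up of actives.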

[13] = target: Estrogen receptor (Homo sapiens) (UniProt P03372); experiment: NVS_NR_hER: NovaScreen (NVS) Nuclear Receptor Binding Assay for human Estrogen Receptor (ER) (AID 2283348; active = hit-call score of the fitted dose curve at least 0.9, where 1 is the maximum)
Estrogen receptor (Homo sapiens), sequence (P03372 whole entry, looked up): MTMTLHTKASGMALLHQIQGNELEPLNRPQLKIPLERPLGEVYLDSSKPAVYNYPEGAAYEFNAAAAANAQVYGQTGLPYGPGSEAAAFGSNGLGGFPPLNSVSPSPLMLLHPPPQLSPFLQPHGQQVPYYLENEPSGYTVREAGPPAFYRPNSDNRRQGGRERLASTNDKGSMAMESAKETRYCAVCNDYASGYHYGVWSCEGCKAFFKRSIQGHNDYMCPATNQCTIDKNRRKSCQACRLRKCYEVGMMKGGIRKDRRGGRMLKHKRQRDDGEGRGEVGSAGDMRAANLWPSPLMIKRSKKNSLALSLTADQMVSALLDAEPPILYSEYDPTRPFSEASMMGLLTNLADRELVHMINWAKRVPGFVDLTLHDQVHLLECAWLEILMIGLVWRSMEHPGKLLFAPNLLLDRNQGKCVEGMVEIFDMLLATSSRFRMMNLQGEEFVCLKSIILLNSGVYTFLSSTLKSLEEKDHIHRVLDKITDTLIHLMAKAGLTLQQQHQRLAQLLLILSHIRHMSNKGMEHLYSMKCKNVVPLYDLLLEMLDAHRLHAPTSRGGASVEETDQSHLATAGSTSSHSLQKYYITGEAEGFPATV
Outline: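 Cell-free MCF7-derived ER preparation, specific radioligand displaced by test compound, read by scintillation counting 18 h post-dosing. Duplicate single-point 25 uM screen, then concentration-response confirmation; DMSO baseline.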

[14] = read-out: Interferon-inducible T-cell alpha chemoattractant (ITAC), CXCL11 (gene 6373); experiment: BSK_hDFCGF_ITAC: BioMAP Diversity Plus: hDFCGF Assay for Interferon-inducible T-cell alpha chemoattractant (ITAC) Biomarker Activity (AID 2284251); settings: primary human foreskin fibroblasts
Outline: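 I-TAC levels were read by ELISA on human dermal foreskin fibroblast primary cultures 24 h after dosing, analysed against DMSO in the positive direction. Cytotoxicity was assessed alongside by sulforhodamine B total-protein staining.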

[15] = read-out: Intercellular Adhesion Molecule 1 (ICAM1), ICAM1 (gene 3383); experiment: BSK_BE3C_ICAM1: BioMAP Diversity Plus: BE3C Assay for Intercellular Adhesion Molecule 1 (ICAM1) Biomarker Activity (AID 2284278); settings: primary human bronchial epithelial cells;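 note: cell-surface ICAM-1 protein level quantified by ELISA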
Outline: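 ICAM-1 quantified by ELISA and fitted against DMSO baseline, 24 h post-dosing in BE3C cultures of primary human lung bronchial epithelial cells. Cytotoxicity checked in parallel cultures by total protein SRB staining.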

KRT18 (gene 3875) = experiment: BSK_BE3C_Keratin818: BioMAP Diversity Plus: BE3C Assay for Keratin 818 Biomarker Activity (AID 2284282); settings: primary human bronchial epithelial cells
Outline: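 ELISA readout of Keratin 8/18 in human primary bronchial epithelial cultures after 24 h chemical exposure, DMSO baseline. Parallel SRB staining (0.1%, TCA-fixed, 560 nm) served as cytotoxicity check.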

[16] = read-out: TIMP metallopeptidase inhibitor 2 (TIMP2), TIMP2 (gene 7077); experiment: BSK_hDFCGF_TIMP2: BioMAP Diversity Plus: hDFCGF Assay for TIMP metallopeptidase inhibitor 2 (TIMP2) Biomarker Activity (AID 2284289); settings: primary human foreskin fibroblasts
Outline: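 Primary human foreskin fibroblasts in the hDFCGF system, dosed for 24 h; TIMP-2 level measured by ELISA, fitted in the positive direction against DMSO; cytotoxicity checked in parallel by sulforhodamine B total protein staining.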

[17] = read-out: Thrombomodulin, THBD (gene 7056); experiment: BSK_LPS_Thrombomodulin: BioMAP Diversity Plus: LPS Assay for Thrombomodulin Biomarker Activity (AID 2284296); settings: primary human HUVEC with PBMC
Outline: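 Thrombomodulin on the surface of LPS-activated endothelial/PBMC co-cultures was quantified by ELISA at 24 hours post-dosing, with DMSO as baseline. Parallel SRB total-protein staining flagged overt cytotoxicity.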

[18] = BSK_3C_Proliferation: Cell Proliferation Assessment in the BioMAP Diversity Plus: 3C Assay (AID 2283006); settings: primary human endothelial cells (HUVEC);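 for AC50: potency may reflect either rise or fall in cell number versus DMSO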
Outline: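 Proliferation as total protein: sulforhodamine B (0.1%) stain of TCA-fixed subconfluent human umbilical vein endothelial cells, absorbance 560 nm, 48 h after dosing. Activity fitted in both directions against DMSO baseline.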

[19] = target: human Vitamin D Receptor (VDR), VDR (gene 7421) (UniProt P11473); experiment: ATG_VDR_TRANS: Attagene TRANS-FACTORIAL HepG2 Assay for human Vitamin D Receptor (VDR) (AID 2283022; active = hit-call score of the fitted dose curve at least 0.9, where 1 is the maximum)
human Vitamin D Receptor (VDR), VDR (gene 7421), sequence (P11473 whole entry, looked up, the tested form may be a part): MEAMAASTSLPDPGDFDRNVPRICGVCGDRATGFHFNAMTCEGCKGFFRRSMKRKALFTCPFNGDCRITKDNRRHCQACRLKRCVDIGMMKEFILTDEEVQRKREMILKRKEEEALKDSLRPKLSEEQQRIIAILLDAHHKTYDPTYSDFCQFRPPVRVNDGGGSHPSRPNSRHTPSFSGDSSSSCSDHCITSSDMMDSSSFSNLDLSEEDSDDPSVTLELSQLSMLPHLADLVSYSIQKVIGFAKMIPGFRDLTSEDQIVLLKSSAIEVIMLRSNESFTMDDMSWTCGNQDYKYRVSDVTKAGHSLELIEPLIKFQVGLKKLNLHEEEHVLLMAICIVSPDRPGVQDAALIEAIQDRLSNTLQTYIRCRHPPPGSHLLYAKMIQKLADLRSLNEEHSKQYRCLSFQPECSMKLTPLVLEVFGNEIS
Outline: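 Fluorescence of labelled reporter cDNA fragments, resolved by capillary electrophoresis, gives mRNA induction after 24 h treatment of HepG2 cells carrying transfected Gal4-fusion reporter units. Activity is fitted in the positive direction with DMSO as baseline.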

Measured: AC50

CN(C)CCC(c1ccc(Cl)cc1)c1ccccn1 (stereo unspecified)
inactive: [1] | [2] | [3]
active: [4] 24.3 µM | [5] 23.8 µM | [6] 27.1 µM | [7] 3.62 µM | [8] 19.5 µM | [9] 3.59 µM | [10] 22.8 µM | [11] 27.7 µM

CC1(C)S[C@@H]2[C@H](NC(=O)[C@H](N)c3ccccc3)C(=O)N2[C@H]1C(=O)O
active: [5] 0.0814 µM | [10] 3.57 µM | [11] 0.0846 µM
inactive: [1] | [2] | [3] | [4] | [6] | [7] | [8] | [9]

COC(OC)C(C)c1ccccc1 (stereo unspecified)
inactive: [12]

c1cc(N(CC2CO2)CC2CO2)ccc1Cc1ccc(N(CC2CO2)CC2CO2)cc1 (stereo unspecified)
inactive: [13]

CC[N+](CC)(CC(=O)Nc1c(C)cccc1C)Cc1ccccc1 (tested in a mixture with another compound)
active: [1] 0.256 µM | [2] 0.694 µM | [5] 2.13 µM
not listed: [12] | [13] | [18] | [19]
inactive: all other assays above

Cc1cc2nc3c(=O)[nH]c(=O)nc-3n(C[C@H](O)[C@H](O)[C@H](O)CO)c2cc1C
inactive: [12]

Oc1ccc(Oc2ccccc2)cc1
active: [12] 11 µM | [13] 6.92 µM

O=C(C(=O)c1ccccc1)c1ccccc1
inactive: [18]

N#CCN(CC#N)CCN(CC#N)CC#N
inactive: [19]

NC(N)=Nc1nc(CSCCC(N)=NS(N)(=O)=O)cs1
inactive: [1] | [2] | [3] | [4] | [5] | [6] | [7] | [8] | [9] | [10] | [11]

CO[Si](CCCNCCN)(OC)OC
inactive: [19]

COC(=O)/C=C\C(=O)OC
inactive: [18]

CN(C)Cc1cc(C(C)(C)C)c(O)c(C(C)(C)C)c1
active: [1] 2.98 µM | [2] 2.98 µM | [5] 24.1 µM | [6] 15 µM | [7] 0.0516 µM | [8] 0.0258 µM | [11] 22.8 µM | [14] 20 µM
inactive: [18] | [19] | [3] | [4] | [9] | [10] | [14] | [15] | KRT18 (gene 3875) | [16] | [17]

O=C(c1ccccc1)c1ccccc1O
inactive: [19]

Brc1ccc(Oc2ccc(Br)cc2)cc1
inactive: [19]

c1cc[c]([Bi]([c]2ccccc2)[c]2ccccc2)cc1
inactive: [19]

Sc1nc2ccccc2s1
inactive: [18]

C=CCOC(=O)C(=C)C
inactive: [19]

O=C1NC(=O)[C@@H]2CC=CC[C@H]12
inactive: [19]

CCC[Si](OC(C)=O)(OC(C)=O)OC(C)=O
active: [1] 0.0721 µM | [2] 0.0721 µM
not listed: [12] | [13] | [19]
inactive: all other assays above

CC(=O)O[C@]1(C(C)=O)CC[C@H]2[C@@H]3C=C(C)C4=CC(=O)CC[C@]4(C)[C@H]3CC[C@@]21C
inactive: [12] | [13]

COc1cc(CNC(=O)CCCC/C=C/C(C)C)ccc1O
inactive: [1] | [2] | [3] | [4] | [7] | [8] | [9] | [10] | [15] | KRT18 (gene 3875) | [16] | [17]
active: [18] 8.93 µM and 9.17 µM | [5] 4.25 µM | [6] 8.5 µM | [11] 5.59 µM | [14] 8.32 µM and 8.05 µM | [16] 27.7 µM

[O-][n+]1ccc(Cl)cc1
inactive: [19]

CCCCCCCCCC/C=C/C1CC(=O)OC1=O (stereo unspecified)
inactive: [18] | [19] | [12]

O=[N+]([O-])c1ccc(ON=Cc2cc(Br)c(O)c(Br)c2)c([N+](=O)[O-])c1
inactive: [12] | [13]
